In all, about 290,000 compounds went through this assay and about 27,000 (9.3%) were called active. The list comes from a sample in which actives are over-represented; it also holds similar structures and randomly drawn compounds. Unmarked numbers belong to inactive results. Cut-off read from the data, not from the text of the source: active = inhibition mostly above about 28% (no sharp cut-off); inactive = mostly below about 43%.
Experiment: A qHTS for Small Molecule Inhibitors of Shiga Toxin; note: 0% is about no effect
Details: Vero cells, Shiga toxin protein synthesis inhibition reporter; at 38.7 µM, active compounds read high

SMILES	inhibition
CC(=O)c1ccc(N2CCN(C(=O)CCc3ccccc3)CC2)cc1	14.3%
O=C(O)c1cc2c(cc1NC(=O)c1c(F)cccc1Cl)OCCCO2	-14.4%
CCOC(=O)c1ccc2[nH]c3c(c2c1)CCCC3NC=O (centres undefined)	90.9%
CC(=O)c1ccc(NC(=O)Cn2c(=O)oc3ccccc32)cc1	-3.29%
COc1ccccc1NC(=O)CCN1CCN(c2ccc(Cl)cc2)CC1	-2.18%
COc1ccc(CCOC(=O)CNC(=O)c2ccc(Cl)cc2Cl)cc1	7.31%
COc1ccc(NC(=O)COc2ccc(C(=O)c3ccc(F)cc3)cc2)cc1S(N)(=O)=O	-4.25%
COc1ccc(S(=O)(=O)n2nc(C)c(S(=O)(=O)N3CCOCC3)c2C)cc1	13.2%
COc1ccc(CCc2nc(-c3cccs3)no2)cc1	120% (active)
COc1ccc(NC(=O)c2sc3nc(C)nc(N4CCN(c5ccccn5)CC4)c3c2C)c(OC)c1	-5.19%
CCCCC(CC)C(=O)Nc1ccc(Cl)cn1 (centres undefined)	6.98%
COC(=O)C1CCN(C(=O)c2ccc3oc(Cc4ccc(Cl)cc4)nc3c2)CC1	-23.6%
Cc1nc2ccc(C(=O)O)cc2[nH]1	-11.9%
O=C(CC1C(=O)NCCN1Cc1ccc(-c2ccccc2)cc1)NCC1CCOCC1 (centres undefined)	-14.6%
CCSc1nc2sc3c(c2c(=O)n1-c1ccc(C)cc1)CCN(C)C3	-6.21%
NC(=O)COc1ccc(C23CC4CC(CC(C4)C2)C3)cc1	58.8% (active)
CC(Oc1cccc(NC(=O)c2cccs2)c1)C(=O)c1ccccc1 (centres undefined)	36.4%
CC(=O)Nc1ccc(S(=O)(=O)Oc2ccc(Br)cc2C(=S)N2CCOCC2)cc1	-12.5%
O=C(O)C1CC=CCC1C(=O)NCCc1ccccc1 (centres undefined)	5.17%
CCCc1cc(=O)oc2c(C)c(OCC(=O)Nc3ccccn3)ccc12	97.8% (active)
O=C(Nc1ccc(S(=O)(=O)N2CCCCC2)cc1)c1cnccn1	-1.88%
CCOc1ccc(NC(=O)Nc2ccc(N(C)C(C)=O)cc2)cc1	73.9% (active)
N#Cc1c(-c2ccc(F)cc2)nc(-c2ccccc2)[nH]c1=O	-4.47%
COc1cccc(/C=N/Nc2ccc(Cl)nn2)c1	25.9%
Cc1cccc(C(=O)N2CCC(c3nc4ccccc4s3)CC2)c1	-12.1%

SMILES	inhibition
O=C(O)CCCn1cc(NC(=O)COc2cccc(Cl)c2)cn1	12.7%
O=C(Cn1ncc2c3ccccc3n(Cc3ccccc3)c2c1=O)NCc1ccccn1	16.1%
N#C/C=C1\Sc2ccccc2C(=O)N1CC(=O)N1CCN(S(=O)(=O)c2ccccc2)CC1	122% (active)
Cc1cnc(C)c(N2CCN(C(=O)C3CCC(=O)N(CCc4cccc(F)c4)C3)CC2)n1 (centres undefined)	0.443%
COc1cc2c(cc1OC)C(c1ccccc1Br)NC(=O)C2 (centres undefined)	-13.7%
O=C(Nc1ccccc1Cl)c1ccc2nsnc2c1	102% (active)
CCCCC(=O)Nc1ccc2c(c1)OCCO2	70.5% (active)
CC(=O)Nc1ccc(S(=O)(=O)NC2(C(F)(F)F)C(=O)Nc3c2c(=O)[nH]c(=O)n3Cc2ccccc2)cc1 (centres undefined)	-2.93%
O=C(Nc1ccc([N+](=O)[O-])cc1)C1CC12CCC2 (centres undefined)	76.1% (active)
CCN(CC)CCN1C(=O)C2C(C(=O)Nc3ccc(Br)cc3)C3C=CC2(O3)C1C(=O)NC1CCCCC1 (centres undefined)	-12%
Cc1ccccc1NC(=O)CSc1nc2ccc(Nc3nc(N4CCOCC4)nc(N4CCOCC4)n3)cc2s1	23.8%
Cc1cc(C(=O)N/N=C/c2ccc(O)c([N+](=O)[O-])c2)c(C)n1-c1ccc(F)cc1	0% (active)
Cc1ccc(NC(=S)Nc2ccc(F)cc2)cc1	27.7%
CCOC(=O)N1CCN(Cc2nc3cc(NC(=O)CC)ccc3n2CC)CC1	-2.96%
CC1CCN(Cc2nc(-c3ccc(Cl)cc3)no2)CC1	34.4%
CCN(CC)S(=O)(=O)c1ccc(N2CCN(C)CC2)c(NC(=O)Nc2ccccc2F)c1	19.8%
O=C(CSc1nc2nccnc2c(=O)n1Cc1cccs1)Nc1ccccc1F	18.1%
O=C(Nc1ccc(Cl)c(Cl)c1)c1ccccc1NC(=O)C1CC=CCC1C(=O)O (centres undefined)	59.4% (active)
O=S(=O)(c1ccccc1)c1nc(Cc2ccccc2)oc1N1CCOCC1	-8%
CC(NS(=O)(=O)c1ccc(OCC(=O)N2CCCC2)cc1)c1ccccc1 (centres undefined)	-8.81%
Cc1ccccc1N1CC(C(=O)Nc2nnc(SCCC3OCCO3)s2)CC1=O (centres undefined)	-4.6%
CS(=O)(=O)c1ccc2nc(NC(=O)CN3CCCCCC3)sc2c1	18.3%
O=C(Nc1cccc(Cl)c1N1CCOCC1)c1ccc2c(c1)OCCO2	121%
CSc1ccccc1NC(=O)CN(C)CC(=O)Nc1cccc(Br)c1	-0.946%

— PubChem BioAssay AID2315 (National Center for Advancing Translational Sciences (NCATS), 2010)
